Measurements: PubChem BioAssay AID2669 (National Center for Advancing Translational Sciences (NCATS), 2010)
Results filed as inconclusive are left out. Activity calls are given as the source filed them. The call rests on the fitted dose curve; in most records, active means well fitted inhibition curve with a large enough effect; inconclusive means small, poorly fitted or top-dose-only effect, or effect the other way; inactive means flat fitted curve, though single readings scatter.

Test: qHTS Assay Multiplex Screening to Identify Dual Action Probes in a Cell Model of Huntington: Cytoprotection (Protease relase)
In short: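 Inducible PC12 line expressing HTT exon 1 (Q103)-GFP, induced with 100 nM tebufenozide (final) and treated with compounds. Cytoprotection read as released protease activity by Cytotox-Glo luminescence.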

| SMILES | Potency |
| --- | --- |
| CC(C(=O)O)c1ccc(CC2CCCC2=O)cc1 (stereo not given) | inactive |
| Cc1cccc(OCc2nc(C)cc(=O)[nH]2)c1 | 10 µM (active) |
| Cc1ccc(-n2ncc(Br)c(Br)c2=O)cc1 | 12.6 µM (active) |
| O=C(Nc1ccccc1)C1=C(O)CC(c2ccco2)CC1=Nc1ccccc1 (stereo not given) | inactive |
| COc1cccc(C(=O)Nc2ccc(F)c(F)c2F)c1 | 7.08 µM (active) |
